Assay results reported in the supplement of paper PMC12636033.
± gives the standard deviation of the averaged measurements. The full ranking holds about 33,000 sequences; the median of “E-score (rank enrichment, -0.5 to 0.5)” is about -0.0068, and the highest 2% start at about 0.24. The list comes from a sample in which the highest values are over-represented; it also holds similar and randomly drawn sequences.

tested on: muMax20 (Max(13-93) K31hArg/K57hArg, M65Nle); experiment: PBM 8-mer E-score (E-score (rank enrichment, -0.5 to 0.5)); higher = stronger preferential binding
Protocol: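 Protein binding microarray (universal PBM chip covering all 10-mers in fixed probe flanks) with chemically synthesized human Max(13-93) bHLH-LZ analogs (not full-length Max) bearing noncanonical residues (hArg, Tha, Aib, Nle at 65) and aromatic Cys staples. Read-out per 8-mer (and its reverse complement): E-score (rank-based enrichment, -0.5 to 0.5) and Z-score of median probe intensity.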

Sequence | PBM 8-mer E-score
ACACACGG | 0.00898 ± 0.047
CCATGGTC | -0.1574 ± 0.0011
AAATCAAG | 0.141 ± 0.028
GTATTAGA | 0.213 ± 0.0064
CTACATAA | 0.0871 ± 0.052
CAACGGCC | -0.206 ± 0.059
ATGATATA | 0.266 ± 0.048
CGACTGCC | -0.163 ± 0.0073
CGGTAACA | -0.0167 ± 0.022
GCATGATA | 0.249 ± 0.015
CATCGGGC | -0.209 ± 0.08
AATGTTGG | 0.0876 ± 0.073
ATATATGC | 0.0936 ± 0.17
GAATAACC | 0.0359 ± 0.041
ACGACGCA | 0.00737 ± 0.11
CCCGAACC | -0.159 ± 0.21
GTCATAAA | 0.193 ± 0.01
ATCATAAT | 0.288 ± 0.047
AACGCGGA | -0.13 ± 0.019
GATTGCCA | -0.0436 ± 0.034
ATATGATA | 0.273 ± 0.081
CAAAAATA | 0.176 ± 0.0026
AAAACAAT | 0.265 ± 0.029
CCCGCGCA | -0.124 ± 0.031
CCCGCACG | -0.0959 ± 0.058

Sequence | PBM 8-mer E-score
CTCGGTTC | -0.185 ± 0.018
ACATGTTA | 0.241 ± 0.085
ACCGCCTA | -0.0164 ± 0.2
ACCATATC | 0.0503 ± 0.19
TAAATATA | 0.246 ± 0.014
ATATACAT | 0.247 ± 0.032
CCGTGCAG | -0.128 ± 0.047
CTGTCACA | 0.00831 ± 0.13
AAGTGTCT | 0.0152 ± 0.031
CCCCCGAC | -0.232 ± 0.054
ACAGGCCT | -0.0825 ± 0.039
ATTAAACG | 0.287 ± 0.003
AAAAGCTA | 0.123 ± 0.0035
ATCCTAGG | -0.193 ± 0.037
AATAAAAC | 0.271 ± 0.01
GAAGAGGC | -0.108 ± 0.083
AAAAGGCC | 0.294 ± 0.089
GGGGCGGA | 0.0311 ± 0.065
CGTGCTCA | 0.162 ± 0.051
CCTACCCC | 0.0896 ± 0.026
TGAATTAA | 0.254 ± 0.043
AATACATA | 0.255 ± 0.074
ATCACACA | 0.251 ± 0.021
ACTCGCGG | -0.0552 ± 0.016
CTCTGCGA | -0.167 ± 0.1

Sequence | PBM 8-mer E-score
AGCATTAT | 0.262 ± 0.048
GCCGACAA | -0.268 ± 0.068
AAAAGTAA | 0.12 ± 0.033
ATAAACAC | 0.164 ± 0.11
GACGATAA | 0.0693 ± 0.077
AAACCCAA | 0.265 ± 0.0051
GATTAATA | 0.314 ± 0.062
ATCCTTGG | -0.0154 ± 0.11
AAACTATG | -0.057 ± 0.1
CAGGATTA | 0.0457 ± 0.03
ATATTCAA | 0.197 ± 0.0025
ACGAAAAA | 0.181 ± 0.01
ACAATATA | 0.211 ± 0.037
GGGAACGA | -0.0255 ± 0.026
CCTCGCTC | -0.0787 ± 0.12
CGTGCTCC | 0.0253 ± 0.0099
AATCACAA | 0.172 ± 0.028
CAAACGTC | 0.0182 ± 0.068
CAGGCTCA | -0.0417 ± 0.019
CACTACAA | 0.152 ± 0.021
CTATGTGA | 0.0996 ± 0.088
ACGTGATA | 0.33 ± 0.082
AATATTTA | 0.287 ± 0.011
GCACAACC | -0.23 ± 0.0046
AAAATGGA | 0.298 ± 0.036

Sequence | PBM 8-mer E-score
ATAGCAAC | 0.0478 ± 0.052
AGCGTGGA | 0.045 ± 0.011
CAATAACA | 0.26 ± 0.066
ATATATAT | 0.155 ± 0.016
GGAGCTAA | -0.194 ± 0.096
ATTTCAAC | 0.146 ± 0.078
ATATACAA | 0.229 ± 0.069
CCGGACCC | -0.294 ± 0.09
CATTAATA | 0.188 ± 0.011
CCAAATCA | -0.0102 ± 0.046
GACTTCTA | -0.149 ± 0.025
TAATATAA | 0.232 ± 0.018
CACTTGCC | 0.168 ± 0.14
CCACTGAC | -0.169 ± 0.032
ACGCTGAA | -0.171 ± 0.049
ACGAAGCG | -0.0243 ± 0.071
AGCTTTGC | -0.066 ± 0.034
GTTGCGCA | -0.0795 ± 0.002
CACACGTC | 0.0717 ± 0.034
ATCACATG | 0.296 ± 0.11
CGACCTGC | -0.105 ± 0.063
TCGTGCAA | 0.0413 ± 0.0064
AGACCAGA | -0.0423 ± 0.084
AAACATGA | 0.169 ± 0.031
CGTAACTC | -0.0982 ± 0.11

Sequence | PBM 8-mer E-score
AAGAGACC | 0.0547 ± 0.019
CGGTTCCA | -0.282 ± 0.0036
GGCCCTAA | 0.0586 ± 0.04
CTCGGTCC | -0.2695 ± 0.0006
ATAAGGAT | 0.246 ± 0.039
ATCGTAAT | 0.255 ± 0.0089
AGCACATG | 0.266 ± 0.049
AAAAATTT | 0.164 ± 0.0071
TCACTACA | 0.0656 ± 0.0014
CAACAATA | 0.324 ± 0.022
GTCAATGA | 0.0559 ± 0.0022
AAAAAGCA | 0.218 ± 0.046
CAAGGCCG | -0.0484 ± 0.016
ACACAGGA | 0.0105 ± 0.0057
AATGTCAT | 0.0752 ± 0.093
ACAATCAC | 0.228 ± 0.053
AGATGTGG | -0.0064 ± 0.024
AATAACAT | 0.256 ± 0.028
AGCTTAAC | -0.126 ± 0.1
ATGACACA | 0.156 ± 0.0051
CATGGTCA | 0.304 ± 0.047
AATAAATT | 0.213 ± 0.037
ATGGACTA | 0.128 ± 0.015
CATATAAC | 0.219 ± 0.048
AACACGGG | 0.0469 ± 0.0099

Sequence | PBM 8-mer E-score
GACTCCGA | -0.155 ± 0.046
AATACATG | 0.205 ± 0.015
ACCATTAA | 0.348 ± 0.021
ACGCACAT | 0.277 ± 0.039
GGATAATA | 0.0335 ± 0.0051
ACATAAGA | 0.174 ± 0.014
GTTCCCGA | -0.272 ± 0.029
CTACCGAA | -0.1 ± 0.022
AAAGATAC | 0.145 ± 0.05
CCGGTGAC | -0.252 ± 0.12
ATAATTAC | 0.22 ± 0.074
ATGCATGG | 0.132 ± 0.097
ACTTTCAT | 0.0117 ± 0.13
ACGTGTCG | 0.237 ± 0.075
ACAATCAA | 0.0227 ± 0.021
ACGCTACA | 0.255 ± 0.047
CGCTCGCA | -0.00112 ± 0.055
CTCGCCTC | -0.157 ± 0.053
GCGCTTCA | -0.115 ± 0.063
TATACATA | 0.237 ± 0.023
AGACGGAT | 0.0634 ± 0.17
AATTAATG | 0.139 ± 0.05
GACATCCC | -0.00641 ± 0.062
AATGCAAG | 0.0709 ± 0.08
GTCAGGAA | -0.0169 ± 0.068

Sequence | PBM 8-mer E-score
GGGGCACA | 0.0581 ± 0.01
CATGGTAA | 0.297 ± 0.052
ATCACGTC | 0.182 ± 0.045
AACACTCT | -0.00142 ± 0.039
CTTGTATA | 0.136 ± 0.16
GTCCAGGA | -0.157 ± 0.032
CATACATA | 0.163 ± 0.068
GCGTGTCA | 0.149 ± 0.2
CAAGGTAC | 0.0659 ± 0.12
CTAATACC | 0.0669 ± 0.08
GTGTGATA | 0.154 ± 0.018
GTCGCGCA | -0.0658 ± 0.12
TCGATTAA | 0.261 ± 0.051
GCGAACCC | -0.0615 ± 0.025
GATAAAAA | 0.204 ± 0.016
ATCAATTC | 0.172 ± 0.013
CACATGAA | 0.219 ± 0.014
ACTTCAAT | 0.173 ± 0.027
CCATAACA | 0.141 ± 0.035
ACGAGCAG | -0.0192 ± 0.02
CTATACGA | -0.122 ± 0.029
ACCCCGAG | -0.142 ± 0.045
